# Screening data as filed in PubChem BioAssay.
# The list is not random: actives were taken first. Their share in the collection is about 6%.
# D3 ag – activates the human D3 dopamine receptor; D3R DiscoveRx beta-arrestin cells, luminescence, 90 min; max activation, %; P35462; 410,000 tested, 0.58% active; in the data active = max activation above about 30%; also: 0% is about no effect
# Target sequence (P35462 whole entry, looked up): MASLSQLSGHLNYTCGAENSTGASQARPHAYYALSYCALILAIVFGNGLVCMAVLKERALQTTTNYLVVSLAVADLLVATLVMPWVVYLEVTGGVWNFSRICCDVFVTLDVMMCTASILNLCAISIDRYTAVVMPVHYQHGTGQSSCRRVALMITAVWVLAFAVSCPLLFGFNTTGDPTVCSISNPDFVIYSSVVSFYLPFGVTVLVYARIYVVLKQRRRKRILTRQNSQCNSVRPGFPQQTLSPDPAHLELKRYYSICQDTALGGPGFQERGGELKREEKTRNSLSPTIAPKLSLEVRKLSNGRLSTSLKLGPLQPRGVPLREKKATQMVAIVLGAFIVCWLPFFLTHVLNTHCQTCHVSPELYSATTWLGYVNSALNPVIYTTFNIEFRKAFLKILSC
#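 Cells at 1500/well, incubated overnight, then treated with pinned compounds (dopamine as control) for 90 min at 37 degrees C. DiscoveRx reagent added for 30 - 60 minutes at room temperature; luminescence read.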
# D1 agonist – agonists of human D1 dopamine receptor; P21728; HEK293 T-REx D1 cells, calcium flux, agonist mode; activation, % at 2 µM; 360,000 tested, 1% active; AID 504660; in the data active = activation above about 30%; also: 0% is about no effect
#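 Inducible HEK293 T-REx D1 cells, force-coupled to calcium signalling, were plated at 4000 cells/well with tetracycline and held overnight at 30 C. After no-wash calcium dye loading, compound-evoked calcium rise over 180 s flagged agonists.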
# D1 antag – antagonists of human D1 dopamine receptor. activity change, negative = inhibition, % at 10 µM. P21728. HEK293 TREx D1 cells, calcium flux, dopamine EC80; stronger effect = lower value. AID 504652. 360,000 tested, 3.2% active; in the data active = activity change below about -30%; also: % is scaled to controls: 0 for no effect and ±100 for the full control effect
#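 Allosteric or orthosteric antagonism assessed as attenuation of the calcium response to EC80 dopamine, added 180 s after compound, in induced HEK293 Trex D1 cells loaded with no-wash calcium dye.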
# DRD3 antagonist – antagonists of human D3 dopamine receptor. P35462. D3R cells, DiscoveRx beta-arrestin luminescence, antagonist mode; stronger effect = lower value. max response, negative = inhibition, %. 360,000 tested, 2.5% active; in the data active = max response below about -50%; inconclusive = no clear call, values can overlap the other calls; also: % is scaled to controls: 0 for no effect and ±100 for the full control effect
#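 Cells expressing the human receptor were seeded at 1500 cells/well, incubated overnight at 37 degrees C in 5% CO2, then exposed to library compounds with dopamine controls for 90 minutes at 37 degrees C before luminescent detection.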
# D1 potentiator – human D1 dopamine receptor positive modulation | HEK293 TREx D1 cells, calcium flux, dopamine EC20 potentiation | potentiation, % at 10 µM | 360,000 tested, 0.036% active | AID 504651; in the data active = potentiation above about 30%; also: 0% is about no effect
# Active calls of the source: *; ? = inconclusive; / = no result given; ! = not active in a repeat.
SMILES,D3 ag,D1 agonist,D1 antag,DRD3 antagonist,D1 potentiator
CCCCCCCCCCCCCCCCOCCOCCOCCOCCOCCOCCOCCOCCOCCOCCOCCOCCOCCOCCOCCOCCOCCOCCOCCOCCO,-4.8,/,/,/,/
CCOC(=O)c1c(C)oc2ncnc(Nc3cc(Cl)ccc3OC)c12,5.6,7.3,-9.4,/,-3.1
O=[N+]([O-])c1cccc(CN2CCC(Cc3ccccc3)CC2)c1,-13.7,2.9,-10.6,-29.3,-0.9
Cn1cccc1C(=O)NC(=O)COC(=O)c1ccc(S(C)(=O)=O)c([N+](=O)[O-])c1,-12.6,/,/,-76.7*,/
CCCN1CCN(CCNC(=O)Nc2ccccc2Cl)CC1,-18.4,2.3,1.1,-76.5*,-3.5
C[C@H](CO)N1C[C@H](C)[C@@H](CN(C)S(C)(=O)=O)OCc2cnnn2CCCC1=O,3.2,/,/,-9.5,/
Cc1ccc(N(CC2=NCCN2)c2cccc(O)c2)cc1,-66.9,0.9,-31.6*!,-63.0*!,-11.7
COc1cc(-c2cc(C(=O)N(C)Cc3ccccc3)c3ccccc3n2)cc(OC)c1OC,32.5*,2.3,1.5,15.5,-6.5
Cc1ccc(S(=O)(=O)CCC(=O)OCC(=O)N(C)c2ccccc2)cc1,-3.2,/,/,7.8,/
CC(C)[C@H](NC(=O)c1ccccc1)C(=O)OCC(=O)N1CCc2ccccc2C1,-1.6,8.0,-12.8,5.6,-2.9
Nc1c(C(=O)C2CC2)sc2nc(-c3cccs3)cc(C(F)(F)F)c12,-1.4,173.5*,-6.0,60.5,0.4
OCC1(CCCc2ccccc2)CCN(C2CCC2)CC1,-8.1,-0.3,-5.1,-5.7,-3.8
O=C(c1[nH]c(C(F)(F)F)nc1-c1ccccc1)N1CCN(c2cccc(C(F)(F)F)n2)CC1,-6.1,/,/,-55.5*,/
O=C(NCCN1CCC(n2c(=O)[nH]c3ccccc32)CC1)c1ccc(F)cc1Cl,-16.5,/,/,-76.6*,/
COc1ccc(OC)c(NC(=O)CSc2cn(CC(=O)N3CCOCC3)c3ccccc23)c1,14.1,0.7,-2.3,/,-1.6
C/C(=N\OC(=O)c1ccc(Cl)cc1)c1nccs1,-2.1,0.8,-31.9*,39.3,-12.7
Cc1ccccc1NC(=O)c1nc(S(C)(=O)=O)ncc1Cl,-12.6,1.5,-17.5,-81.0*,1.9
OC(COCc1ccccc1)CN1CCCC1 (configuration not stated),7.8,1.3,0.2,1.7,3.0
Cn1c(=O)c(Nc2ccc(Cl)cc2)c2c3c(cccc31)C(=O)c1ccccc1-2,-15.7,78.2*,3.9,?,7.4
COc1cccc2c(SCC(=O)N/N=C/c3ccc(O)c(O)c3)cc(C)nc12,30.6*,1.2,-15.7,4.5,-8.9
CCN(CC)CCCNC(=O)Cc1ccc(NC(=O)N2CCCCc3ccccc32)cc1,-3.2,1.1,-0.8,/,0.6
COc1ccccc1-[n+]1c(C)cc(/C=C2\Sc3ccccc3N2C)cc1C,-5.7,41.8*,21.1,-1.3,-0.6
CC(C)NC(=O)C1C(c2ccc(C(F)(F)F)cc2)=Nc2ccccc2N1C(=O)c1cccc(C(F)(F)F)c1 (configuration not stated),7.1,/,/,17.2,/
C=CCn1c(SCCC)nc(O)cc1=O,3.0,128.2*,-26.4,-17.4,-4.8
COc1cccc(/C=C/C(=O)NNC(=O)c2ccncc2)c1OC,-2.0,100.1*,-38.6*,-8.3,-2.5
SMILES,D3 ag,D1 agonist,D1 antag,DRD3 antagonist,D1 potentiator
Cc1cccc(CN2CCN(CC(=O)NCc3ccc(Cl)cc3)C2=O)c1,-3.7,-0.1,3.5,/,-1.6
COC(C[C@H]1O[C@@H]1C(=O)[C@H](C)OCc1ccccc1)OC,13.2,/,/,-18.3,/
C=CCn1c2ccccc2c2nnc(SCCCn3c(=O)[nH]c4ccccc43)nc21,31.6*,1.5,7.8,79.6,3.0
Clc1ccc2nc(-c3ccco3)c(Cc3ccsc3)n2c1,-10.7,/,/,-53.3*,/
CCN1CCN(C(=O)/C=C/c2ccc(C)cc2)CC1,-7.3,1.4,-7.9,-2.1,-1.2
Cc1cc2c(s1)c1cnn(Cc3cccc(Cn4ncc5c6sc(C)cc6n(C)c5c4=O)c3F)c(=O)c1n2C,/,1.9,-14.0,/,7.0
COc1ccc(CNC(=O)c2ccccc2NC(=O)C2=C(C)OCCS2)cc1,4.5,/,/,0.0,/
O=C(c1ccco1)N1CCN(c2ccc(F)cc2)CC1,2.2,2.9,-7.6,19.3,-3.6
CCCN(C(=O)c1cc2c(s1)-c1ccccc1SC2)c1ccccc1F,-4.7,7.2,42.9,/,1.4
CS(=O)(=O)c1ccc2nc(NC(=O)c3ccccc3Br)sc2c1,-3.3,1.2,-24.9,-56.3*,-9.9
COc1ccc(-n2nc(C(=O)Nc3cccc(C)n3)c3c4ccccc4n(C)c3c2=O)cc1Cl,2.7,0.9,-8.2,/,0.8
Cc1noc(C)c1COc1ccc(C(=O)NNC(=O)c2ccccc2)cc1,1.8,0.2,0.1,-2.4,1.4
COc1cc(C(=O)NCC(c2ccc3c(c2)OCO3)N2CCN(C)CC2)cc(OC)c1OC (configuration not stated),-9.4,2.5,7.3,/,-3.6
C[C@@H]1CN([C@@H](C)CO)C(=O)c2cc(Br)cnc2O[C@H]1CN(C)Cc1ccccc1C(=O)O,5.0,/,/,5.2,/
COc1ccc(NC(=O)CC2C(=O)N(c3ccc(C)cc3)C(=O)N2C2CCCC2)cc1 (configuration not stated),-14.0,-0.1,-4.8,/,-3.7
Cc1cc(C(=O)NCCc2ccc(S(=O)(=O)NC(=O)NN3CCCCCC3)cc2)no1,8.1,/,/,/,/
CC(=O)Oc1cccc(N2C(=O)c3ccc(C(=O)O)cc3C2=O)c1,-5.5,1.8,3.6,-12.1,-0.6
CCOC(=O)[C@H](CCc1ccccc1)N[C@@H](C)C(=O)N(CC(=O)O)C1Cc2ccccc2C1,-28.9,/,/,/,/
O=C(NC1CCN(Cc2ccccc2)CC1)c1ccccc1OCc1ccccc1Cl,-21.5,5.3,-37.9*,-105.2*,-5.0
CCc1nc2ccc(C(=O)NCCCN3CCCC3=O)cn2c1N(CC)C(=O)NCCc1ccccc1,0.5,/,/,8.7,/
O=C(C[n+]1cc(-c2ccc(Cl)c(Cl)c2)n2c1CCC2)N1c2ccccc2Sc2ccccc21,-8.5,0.8,-38.9*,6.9,-6.8
Oc1c(Br)cc(Br)cc1C=Nc1ccc2c(c1)OCO2,2.1,4.6,1.9,-127.8*,5.3
COc1cccc(OC)c1OCC(O)CN1CCN(c2ccccc2F)CC1 (configuration not stated),27.8,3.8,-18.1,-56.9*,-5.7
O=C(Nc1cc(Cl)ccc1O)c1snnc1-c1ccccc1,3.1,19.4,-38.7*,27.6,-2.9
CC1CCCCN1S(=O)(=O)Cc1ccccc1Cl (configuration not stated),5.9,0.4,-86.9*,7.8,-12.5
Cc1ccc(S(=O)(=O)NCCC(=O)N2CCN(C/C=C/c3ccccc3)CC2)cc1,0.4,2.5,-16.7,19.8,-2.8
